Screening data: PubChem, National Center for Advancing Translational Sciences (NCATS)
This is a sample that favours compounds with a hit; in the whole collection about 4.8% have one here.
USP2a block = qHTS Assay for Inhibitors of Ubiquitin-specific Protease USP2a Using CHOP2 as the Reporter. 330,000 tested, 0.01% active. Potency, µM (doses to about 38.3 µM), inactives show at the highest dose activity change, negative = inhibition, hits mostly inhibitors. USP2 core, Ub-CHOP2 coupled fluorogenic reporter, 485/531. Ubiquitin carboxyl-terminal hydrolase 2 (Homo sapiens), O75604;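 note: potency is the fitted concentration of half-maximal effect; plate controls were DMSO wells for no effect and full inhibition by NEM control for full effect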
Target sequence (O75604 whole entry, looked up): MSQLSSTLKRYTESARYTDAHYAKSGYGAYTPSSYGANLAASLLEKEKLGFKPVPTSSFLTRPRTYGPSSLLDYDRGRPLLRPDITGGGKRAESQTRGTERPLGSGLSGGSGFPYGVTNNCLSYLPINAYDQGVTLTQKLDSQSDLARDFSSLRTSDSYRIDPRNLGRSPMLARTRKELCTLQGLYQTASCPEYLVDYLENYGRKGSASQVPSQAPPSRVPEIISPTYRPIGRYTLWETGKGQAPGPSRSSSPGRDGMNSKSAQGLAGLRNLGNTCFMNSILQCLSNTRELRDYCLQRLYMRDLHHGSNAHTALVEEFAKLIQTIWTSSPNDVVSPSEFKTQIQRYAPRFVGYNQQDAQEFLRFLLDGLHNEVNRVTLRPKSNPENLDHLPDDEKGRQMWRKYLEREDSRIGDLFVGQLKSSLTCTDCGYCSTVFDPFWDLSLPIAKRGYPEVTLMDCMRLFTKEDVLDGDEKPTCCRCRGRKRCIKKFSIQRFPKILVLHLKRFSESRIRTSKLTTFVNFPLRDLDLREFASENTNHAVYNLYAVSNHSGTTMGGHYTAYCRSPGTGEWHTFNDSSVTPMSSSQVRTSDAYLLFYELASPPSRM
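Cell-free coupled assay: 10nM USP2 core preincubated 30min RT with compound in Tris-HCl pH 8.0/CaCl2/CHAPS buffer, then 25nM Ub-CHOP2 and 25nM reporter substrate; fluorescence (Ex 485/Em 531) read after 60min RT, normalized to NEM inhibition, concentration-response curves fitted.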
IL-1B inflam inh = qHTS for Inhibitors of Inflammasome Signaling: IL-1-beta AlphaLISA Primary Screen; THP-1 LPS/ATP IL-1B secretion, AlphaLISA, 16 h; active compounds read low; activity change, % at 57.5 µM; 360,000 tested, 4.7% active; in the data active = activity change below about -50%; inconclusive = mostly about -30% to -49%; note: % is set by controls: 0 for no effect and ±100 for the full control effect
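Secreted IL-1B measured by AlphaLISA bead assay after 16 h compound exposure of THP-1 cells; compounds (final up to 57.5 uM) added 1 h before LPS (250 ng/mL) and ATP (1.25 mM) stimulation; lower signal means less secretion.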
ATXN2 expr inh = Primary qHTS for Inhibitors of ATXN expression; HEK-293 ATXN2-luciferase reporter, luminescence, 24 h; AID 1745845, 2022; Potency, µM (doses to about 57 µM), without a hit: at the top dose activity change, negative = inhibition, most hits filed as inhibitors; 360,000 tested, 0.72% active; note: potency is the fitted concentration of half-maximal effect; % is set by controls: 0 for no effect and ±100 for the full control effect; nearly all actives have a fitted effect of over 55% in size
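ATXN2-luciferase reporter cells (luciferase flanked by upstream and downstream ATXN2 gene portions) were treated 24 h at 37 °C with compounds at up to 57 uM. SteadyGlo luminescence gave expression; GF-AFC fluorescence gave viability.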
USP1 inh = Inhibitors of USP1/UAF1: Primary Screen. Ubiquitin carboxyl-terminal hydrolase 1 (Homo sapiens), O94782. recombinant USP1/UAF1, Ub-Rhodamine cleavage fluorescence. Potency, µM (doses to about 57.1 µM), for the others: top-dose activity change, negative = inhibition, hits mostly inhibitors. 390,000 tested, 0.23% active. AID 743255, 2014; note: potency is the fitted concentration of half-maximal effect; % is set by controls: 0 for no effect and ±100 for the full control effect; nearly all actives have a fitted effect of over 60% in size
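In this screen, compounds sit with the deubiquitinase complex (1nM) for 15 min at room temperature before Ub-Rho is added at 150nM final. Fluorescence rise is then followed for 6 reads every 60 seconds.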
S2 tox = Viability Counterscreen for Primary qHTS for Inhibitors of ATXN expression; S2 cells (HEK-293 line with an ATXN2-luciferase reporter) viability, CellTiter-Fluor protease fluorescence, 24 h; Potency, µM (doses to about 56.7 µM), hits mostly cytotoxic; 400,000 tested, 0.49% active; note: potency is the fitted concentration of half-maximal effect; nearly all actives have a fitted effect of over 40% in size
* hit, by the source's call; [ ] = remark or other dose. Unless noted, calls come from the whole dose curve; as a rule, active = well fitted curve in the direction sought with a large enough effect; inconclusive = small, poorly fitted or top-dose-only effect, or another doubt; inactive = no such curve, though single readings can be large; an effect the other way counts as inactive or inconclusive.

How did CSc1cccc(NC(=O)c2nnn(CC(=O)Nc3cc(C)cc(C)c3)c2N)c1 do in these assays?
USP2a block: 2%; IL-1B inflam inh: 4; ATXN2 expr inh: 10%; USP1 inh: -20%; S2 tox: inactive

What do the screens show for `CCC(C)[C@H](NS(=O)(=O)c1ccc(F)cc1Br)C(=O)OC` (stereo not given in full)?
IL-1B inflam inh: 38; ATXN2 expr inh: 0%; USP1 inh: -17%; S2 tox: inactive

Results for Cc1nc(-c2ccccc2)cc(-c2ccccc2)n1 ?
IL-1B inflam inh: 27; ATXN2 expr inh: 17%; USP1 inh: 1%; S2 tox: inactive

What do the screens show for `COc1ccc(N2CCN(C(CNS(=O)(=O)c3c(C)cc(C)cc3C)c3ccco3)CC2)cc1` (stereo not given)?
USP1 inh: -26%

What do the screens show for `CC(=O)c1ccc(F)c(-c2cc(C)cc3c2OC(CNC(=O)Cc2ccc4c(c2)OCO4)C3)c1` (stereo not given)?
S2 tox: inactive

Results for Cc1ccc(CNC(=O)c2nn(C)c3c2CS(=O)(=O)c2ccccc2-3)cc1 ?
USP2a block: 0%; IL-1B inflam inh: -53*; ATXN2 expr inh: 0%; USP1 inh: -16%; S2 tox: inactive

Results for O=C(Nc1cc(Cl)ccc1O)c1snnc1-c1ccccc1 ?
USP2a block: 1%; IL-1B inflam inh: -90*; ATXN2 expr inh: inconclusive; USP1 inh: -23%; S2 tox: inconclusive

Results for Oc1cccc(Nc2c3ccccc3nc3ccccc23)c1 ?
USP2a block: -1%; IL-1B inflam inh: -25; USP1 inh: -15%

Results for CCOC(=O)CNC(=S)N(Cc1ccc(C)cc1)Cc1ccc(C)o1 ?
USP2a block: -3%; IL-1B inflam inh: -55*; ATXN2 expr inh: -1%; USP1 inh: -6%; S2 tox: inactive

Results for CC(=C(CCOC(=O)C(C)C)SSC(CCOC(=O)C(C)C)=C(C)N(C=O)Cc1cnc(C)nc1N)N(C=O)Cc1cnc(C)nc1N ?
ATXN2 expr inh: -15%; S2 tox: inactive

What do the screens show for `O=[N+]([O-])c1cc(O)c2ncccc2c1`?
USP2a block: 2%; IL-1B inflam inh: -95*; ATXN2 expr inh: 5µM*; USP1 inh: -22%; S2 tox: inconclusive

How did O=c1c2ccccc2nnn1-c1ccccc1[N+](=O)[O-] do in these assays?
IL-1B inflam inh: -16; USP1 inh: inconclusive; S2 tox: inactive

How did O=C(CCNC(=O)N1CCn2c1nc1ccccc12)NCc1ccccc1 do in these assays?
USP2a block: 4%; IL-1B inflam inh: 3; USP1 inh: -24%; S2 tox: inactive

What do the screens show for `Brc1ccc(CN2CCN(c3ccccn3)CC2)s1`?
USP2a block: -1%; IL-1B inflam inh: -83*; ATXN2 expr inh: 1%; USP1 inh: -13%; S2 tox: inactive

How did C=CCc1ccccc1OCCNCc1ccccc1 do in these assays?
USP2a block: -1%; IL-1B inflam inh: -91*; ATXN2 expr inh: -27%; USP1 inh: -5%; S2 tox: inactive

Results for COc1cc(/C=N/Nc2ccc(F)cc2F)cc(OC)c1O ?
USP2a block: 3%; IL-1B inflam inh: -89*; ATXN2 expr inh: 0%; USP1 inh: -5%; S2 tox: inactive

What do the screens show for `COc1ccc(CN(C)C(=O)CCl)cc1`?
USP2a block: 1%; IL-1B inflam inh: -98*; USP1 inh: -8%; S2 tox: inconclusive

What do the screens show for `O=C(CCl)Nc1cccc2ncccc12`?
USP2a block: 2%; IL-1B inflam inh: -99*; ATXN2 expr inh: -37%; USP1 inh: -8%

What do the screens show for `CCc1nc2ccc(C(=O)Nc3cccc(NS(C)(=O)=O)c3)cn2c1N(C)C(=O)c1cccc(OC)c1`?
IL-1B inflam inh: -78*; ATXN2 expr inh: 9%; S2 tox: inactive

What do the screens show for `O=C(Nc1ccc(Cl)cn1)c1ccccc1[N+](=O)[O-]`?
USP2a block: -1%; IL-1B inflam inh: 17; ATXN2 expr inh: -3%[11.3 µM]; USP1 inh: -4%; S2 tox: inactive

What do the screens show for `O=C1CC(c2nnc(Cc3ccc(F)cc3)o2)CN1c1ccccc1` (stereo not given)?
ATXN2 expr inh: 3%; USP1 inh: -9%; S2 tox: inactive

Results for CC(C)Cn1cnc2c(SCc3ccccc3)nc(N)nc21 ?
IL-1B inflam inh: -50*; ATXN2 expr inh: 16%; USP1 inh: -15%; S2 tox: inactive

Results for CC(O)CN(C)CC/C=C1/c2ccccc2CSc2ccccc21 (stereo not given) ?
USP2a block: 3%; IL-1B inflam inh: -19; ATXN2 expr inh: -6%; USP1 inh: -5%; S2 tox: inactive

What do the screens show for `COc1ccc(C)cc1Nc1n[n+](-c2ccccc2)c(-c2ccc(N(C)C)cc2)s1`?
USP2a block: 2%; IL-1B inflam inh: -67*; ATXN2 expr inh: inconclusive; USP1 inh: -20%; S2 tox: inconclusive

How did Cc1cccc(C[C@H](C(=O)O)N2C(=O)c3ccc(C(=O)O)cc3C2=O)c1 do in these assays?
USP2a block: 1%

What do the screens show for `Cc1cccc(NC(=O)Nc2ccc(C#N)cc2)n1`?
USP2a block: 1%; IL-1B inflam inh: -85*; ATXN2 expr inh: 4%; USP1 inh: -5%; S2 tox: inactive

Results for Cc1ccc(C)c(Cn2c3ccccc3c3cnn(CC(=O)NC(C)CCc4ccccc4)c(=O)c32)c1 (stereo not given) ?
USP1 inh: 14%

How did CSc1ccc(C(=O)C2CCCN(C(=O)c3cc4cc(F)ccc4[nH]3)C2)cc1 (stereo not given) do in these assays?
USP2a block: 2%; IL-1B inflam inh: -63*; ATXN2 expr inh: -15%; USP1 inh: -9%; S2 tox: inactive

What do the screens show for `COc1ccccc1C(CNC(=O)c1cccc(S(=O)(=O)N2CCCc3ccccc32)c1)N(C)C` (stereo not given)?
IL-1B inflam inh: inconclusive; ATXN2 expr inh: 5%; USP1 inh: -13%; S2 tox: inconclusive

How did CCOc1ccccc1CNC(=O)C1CCCN(c2nnc(C)c3c(C)n(-c4ccccc4)nc23)C1 (stereo not given) do in these assays?
USP2a block: 2%; IL-1B inflam inh: -8; ATXN2 expr inh: inconclusive; USP1 inh: inconclusive; S2 tox: 7.9µM*
